# Source: PubChem BioAssay AID1851 (National Center for Advancing Translational Sciences (NCATS), 2009)
# Several values for one entry are separate records, joined by “and”; a condition that tells them apart may be missing. Equal values may be shown once. The whole screen tested about 16,000 compounds, of which about 5,100 (32%) were called active. Roughly 25% stayed inconclusive and do not appear here. Some of the results follow. Unmarked numbers belong to inactive results. The call rests on the fitted dose curve; in most records, active means well fitted curve in the direction sought with a large enough effect; inconclusive means small, poorly fitted or top-dose-only effect, or effect the other way; inactive means no such curve, though single readings can be large or run the other way.
# Biological target: Cytochrome P450 3A4 (Homo sapiens) (UniProt P08684)
# Experiment: Cytochrome panel assay with activity outcomes
# Details: recombinant CYP, pro-luciferin dealkylation, luminescence, p450-cyp3a4; series mostly up to 57.1 µM; activity, negative = inhibition: at the top concentration
# On the % scale 0 is the no-effect control and ±100 the full control effect.
# Sequence of Cytochrome P450 3A4 (Homo sapiens) (P08684 whole entry, looked up): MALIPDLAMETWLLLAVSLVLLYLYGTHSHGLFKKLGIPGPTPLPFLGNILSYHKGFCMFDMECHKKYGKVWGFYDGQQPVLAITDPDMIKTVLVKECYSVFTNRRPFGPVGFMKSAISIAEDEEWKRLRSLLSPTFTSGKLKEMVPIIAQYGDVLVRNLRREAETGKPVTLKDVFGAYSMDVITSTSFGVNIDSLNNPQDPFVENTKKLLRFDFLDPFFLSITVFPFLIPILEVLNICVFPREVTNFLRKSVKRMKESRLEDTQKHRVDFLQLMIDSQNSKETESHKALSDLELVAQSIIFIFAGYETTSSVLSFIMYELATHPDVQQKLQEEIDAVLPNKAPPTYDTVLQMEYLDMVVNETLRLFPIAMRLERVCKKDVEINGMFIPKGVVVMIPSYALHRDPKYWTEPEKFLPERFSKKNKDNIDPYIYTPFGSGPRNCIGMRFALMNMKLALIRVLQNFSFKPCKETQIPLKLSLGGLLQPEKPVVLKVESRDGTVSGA
SMILES,"activity, negative = inhibition",AC50
CSc1ccc2nnc(-c3cccc(F)c3)n2n1,–,inactive
COc1cccc(Cn2c(=O)c(CCc3ccccc3)nc3cnc(N4CCNCC4)nc32)c1,–,15.8 µM (active)
O=C(c1cnccn1)N1CCC2(CCCN(c3ccccc3)C2)CC1,–,1.58 µM (active)
CC(C)C(=O)NC(=S)Nc1ccccc1C(=O)Nc1ccccc1,11.2% [at 2.29 µM],–
COc1ccc2cc(C)c3nnc(SCC(=O)Nc4nc(-c5ccccc5)cs4)n3c2c1,–,2.24 µM (active)
C[N@+]1(CCC(=O)c2ccccc2)CC[C@H]2CC[C@H](C2)C1,-5.07% [at 11.4 µM],–
CC1(C)CC2(CC(c3cccs3)c3cc(Cl)c(O)cc3O2)NC(=S)N1 (centres undefined),-22.1% [at 2.29 µM],–
COc1cccc(NC(=O)c2oc3ccccc3c2NC(=O)c2ccc3c(c2)OCO3)c1,–,1.78 µM (active)
Cc1ccc(NC(=O)C(C)N2C(=O)C3C4CC(C(Br)C4Br)C3C2=O)cc1 (centres undefined),–,5.62 µM (active)
Clc1ccc2c(N3CCC(CCC4CCN(c5ncnc6cc(Cl)ccc56)CC4)CC3)ncnc2c1,-31.6% [at 11.4 µM],–
Cc1ccc2cc(C(=O)O)c(C)nc2c1,10.8%,–
Cc1c(N(C)CS(=O)(=O)O)c(=O)n(-c2ccccc2)n1C,-3.01% [at 25.6 µM],–
CSCC[C@@H]1NC(=O)C/C=C\[C@@H](C)COC(=O)[C@H](C)COC1=O,-24% [at 11.4 µM],–
O[C@@H](C1=C/C(=C\c2ccncc2)c2ccccc21)c1ccncc1,–,0.794 µM (active)
CC(=O)N(/N=C1\Sc2ccccc2C1=O)c1ccccc1,-26.1%,–
O=C(N/N=C/c1ccc(Cl)cc1Cl)Nc1ccccc1,-14%,–
CNC(=O)COC(=O)c1cc2c(C)nn(-c3ccc(F)cc3)c2s1,-30%,–
CCCCNC(=O)CN1C(=O)NC2(CCCc3ccccc32)C1=O (centres undefined),-10.6%,–
Cc1ccc(CN2C(=O)CCC2C(=O)NCc2cccnc2)cc1 (centres undefined),–,2.24 µM (active)
CCOC(=O)C1=C(O)C(Nc2nccs2)(C(F)(F)F)N=C1C (centres undefined),–,14.1 µM (active)

SMILES,"activity, negative = inhibition",AC50
CCc1c(C)nc(N)n2c(SCC(=O)Nc3ccccc3)nnc12,–,17.8 µM (active)
O=C(c1ccncc1)N1CCC[C@@]2(CCN(Cc3ccccc3)C2)C1,–,15.8 µM (active)
CCN1C(=O)[C@H]2[C@H]3[C@H](O)[C@H](O)C/C(=N/O[C@@H]4O[C@@H](COC(C)=O)[C@@H](OC(C)=O)[C@@H](OC(C)=O)[C@H]4OC(C)=O)[C@H]3CC[C@@H]2C1=O,-8.67% [at 11.4 µM],–
CN(C)C(CNC(=O)NC1CCCCC1)c1cccnc1 (centres undefined),–,15.8 µM (active)
CC(=O)N1CCC2(CC1)CCN(c1ccccn1)CC2,-3.11%,–
CSc1nnc2c(n1)OC(C)N(C(=O)c1ccccc1)c1ccccc1-2 (centres undefined),18.2%,–
CCOC(=O)N/N=C1/C[C@@H](O)[C@@H](O)[C@@H]2[C@@H]3C(=O)N(C4CCCCC4)C(=O)[C@H]3CC[C@H]12,-24.5% [at 11.4 µM],–
CCOC(=O)c1sc(NC(C)=O)nc1-c1ccccc1,-5.57% [at 2.29 µM],–
COc1ccc(C(=O)c2ccccc2)cc1Br,-25.9%,–
COc1ccccc1CNc1cc(-c2ccoc2)ncn1,–,15.8 µM (active)
Cn1ncc([N+](=O)[O-])c1C(=O)Nc1ccc2c(c1)OCCO2,-20.7%,–
CO[C@@H]1COC(=O)[C@H](Cc2ccccc2)NC(=O)C/C=C\[C@@H](C)[C@H](OC)COC(=O)[C@@H](C)NC(=O)C/C=C\[C@H]1C,-25.2% [at 11.4 µM] and -29.9% [at 11.4 µM],–
C[C@H]1[C@@H](O)[C@@H](C)\C=C/C=C\C=C/C=C\C=C/C=C\C=C/[C@@H](O[C@H]2O[C@@H](C)[C@@H](O)[C@@H](N)[C@@H]2O)C[C@@H]2O[C@](O)(C[C@@H](O)C[C@@H](O)[C@@H](O)CC[C@@H](O)C[C@@H](O)CC(=O)O[C@H]1C)C[C@@H](O)[C@H]2C(=O)O (stereo in doubt),12.7% [at 25.6 µM],–
CC(=O)c1cccc(NC(=O)Oc2ccccc2)c1,14.9%,–
Cc1ccc(C(CC(=O)c2ccco2)SCCO)cc1 (centres undefined),-23.2%,–
O=C(c1sc2ccccc2c1Cl)N1CCN(c2ccc(F)cc2)CC1,–,14.1 µM (active)
Cc1onc(-c2c(F)cccc2Cl)c1C(=O)N[C@@H]1C(=O)N2[C@H]1SC(C)(C)[C@H]2C(=O)O,-13.2% [at 11.4 µM],–
COc1cccc(-c2ccc3ncnc(N(C)C)c3c2)c1,–,7.94 µM (active)
COc1cc(/C=C(\C#N)C(N)=O)cc(CSc2nc3ccccc3s2)c1O,–,3.98 µM (active)
